SSB-PriA inh: K. pneumoniae PriA-SSBct interaction inhibition; AlphaScreen SSBct-PriA binding, biotinylated peptide; inhibition, % at 33 µM; 0.6% of 430,000 active; AID 1272365; in the data active = inhibition mostly above about 37%, no sharp cut-off; inactive = mostly below about 20%
3CLpro inhibitor: SARS-CoV 3CLpro protease inhibition | 0.14% of 290,000 active | recombinant SARS-CoV 3CLpro, quenched FRET peptide cleavage | AID 1706 | inhibition, % at 6 µM | P0C6X7; in the data active = inhibition above about 12%
Mtb hypoxia rep: reduces hypoxia-regulated biosensor signal in M. tuberculosis. M. tuberculosis hypoxia-regulated fluorescent reporter, fluorescence. fluorescence inhibition, % (no concentration beside the values). 0.1% of 300,000 active; in the data active = fluorescence inhibition mostly above about 23%, no sharp cut-off; inactive = mostly below about 17%
CCHFV vOTU inh: blocks the CCHF virus ovarian tumor domain protease; CCHFV vOTU protease, Pep-AMC fluorescence; inhibition, % at 11.5 µM; 0.55% of 370,000 active; AID 651958; in the data active = inhibition above about 30%
VHR inh abs: inhibitors of human VHR1 phosphatase (DUSP3). inhibition, % at 13.3 µM. P51452. recombinant VHR phosphatase, pNPP absorbance. AID 1654. 0.52% of 290,000 active; in the data active = inhibition above about 50%
Target sequence (P51452 whole entry, looked up): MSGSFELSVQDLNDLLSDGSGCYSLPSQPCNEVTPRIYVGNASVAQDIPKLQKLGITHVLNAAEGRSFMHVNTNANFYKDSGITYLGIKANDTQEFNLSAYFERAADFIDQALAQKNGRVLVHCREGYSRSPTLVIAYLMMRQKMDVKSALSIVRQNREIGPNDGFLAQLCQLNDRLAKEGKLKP
A number is an active result; – = inactive; · = no result given; ! = not confirmed by another sample. Rows were chosen to be rich in hits. Some 1.3% of all compounds tested hit in one or more screens of this group.

SMILES	SSB-PriA inh	3CLpro inhibitor	Mtb hypoxia rep	CCHFV vOTU inh	VHR inh abs
CN(C)S(=O)(=O)c1cccc(NC(=S)N/N=C/c2cccc(O)c2)c1	·	–	·	–	–
C=C(C)C1CC=C(CN2CCN(Cc3ccccc3)CC2)CC1 (stereo not given)	–	–	–	–	–
Cc1oc(-c2ccc(Cl)cc2[N+](=O)[O-])cc1C(=O)Nc1cccc(F)c1	35	·	·	·	·
CCOC(=O)/C(C#N)=C\N(C)C	–	–	–	–	57
O=C(Nc1nc(-c2ccccn2)cs1)c1ccc(C(=O)c2ccccc2)cc1	–	·	·	·	·
COCCN1CCCc2ccc(NS(=O)(=O)c3cc(Cl)ccc3C)cc21	57	·	·	·	·
COc1ccc(NC(=O)/C(=C\c2ccccc2)NC(=O)c2ccco2)cc1	–	–	–	–	–
O=C(NCc1ccc(C(O)c2ccco2)s1)c1cc2ccccc2o1 (stereo not given)	–	·	·	·	·
Cc1cc(S(=O)(=O)N2CCN(c3ccc4nnc(C5CC5)n4n3)CC2)ccc1F	–	·	·	·	·
CCc1ccc2nc(N(CCCN(C)C)C(=O)c3ccc(C(=O)c4ccccc4)cc3)sc2c1	47!	–	–	–	–
O=C(Nc1nc(-c2ccccn2)cs1)c1ccc(=O)[nH]c1	95	·	·	·	·
O=C(CSc1ncc(-c2ccccc2)n1Cc1ccco1)N1CCCCC1	–	·	·	·	·
CCOc1ccc2nc(N(CCN(C)C)C(=O)c3cc4ccccc4cc3OC)sc2c1	44!	–	–	·	–
CC1SC(=NN=C2CCCCC2)NC1=O (stereo not given)	–	·	·	·	·
O=C(CSc1nc(-c2ccccc2)c(-c2ccccc2)[nH]1)NCc1ccco1	42	–	–	–	–
CCCN(CC(=O)Nc1cccc(S(N)(=O)=O)c1)CC(=O)Nc1ccc(F)c(F)c1F	–	–	–	–	–
Cc1ccc(NC(N)=Nc2nc(C)cc(C)n2)cc1	–	·	·	·	·
CCCCCCCCN1C(=O)[C@@H](CC(=O)NCCCOCCCC)C[C@@]2(C(=O)OC)C1=C[C@H](C1CCCC1)O[C@@H]2C	·	·	·	–	·
N#C/C(=C/c1ccc(N2CCOCC2)o1)c1nc2ccccc2[nH]1	–	–	·	–	53
CC(=O)/C(=N/Nc1ccccc1[N+](=O)[O-])N1CCCc2ccccc21	·	–	·	–	–
O=C(O)CC1SC(=NN=Cc2ccc(-c3ccccc3[N+](=O)[O-])o2)NC1=O (stereo not given)	–	·	·	·	·
O=C(NC(=S)Nc1ccccc1N1CCCC1)c1ccc([N+](=O)[O-])cc1	70	–	–	–	–
N#CCCN1CCCc2cc(N=Nc3ccc(C(F)(F)F)cc3)ccc21	45	–	–	–	–
O/N=C/c1cccc[n+]1CCCCCC[n+]1ccccc1/C=N/O	·	–	·	–	60
c1ccc(-c2cnc(-c3ccccn3)nn2)cc1	69	·	–	–	·
SMILES	SSB-PriA inh	3CLpro inhibitor	Mtb hypoxia rep	CCHFV vOTU inh	VHR inh abs
Oc1ccccc1N=Cc1sc2ccccc2c1Cl	–	–	37	–	–
CCc1ccc(C2=NNC(=Nc3cccc(S(=O)(=O)N(C)C)c3)SC2)cc1	42	–	–	–	–
Cc1ccc(-n2c(SCc3nc(-c4cccs4)no3)nc3ccccc3c2=O)cc1	–	·	·	·	·
Cn1ccnc1CN1CCN(C(=O)c2cc(COc3ccc(F)c(F)c3)on2)CC1	–	–	–	–	–
COc1ccc(CC(=O)N(CCN2CCOCC2)c2nc3ccc(SC)cc3s2)cc1OC	29	·	·	·	·
CCOC(=O)c1ccc(NC2=CC(=O)C(=O)c3ccccc32)cc1	–	–	–	–	–
Cc1csc(N2CCCC2c2nc3cc(C(F)(F)F)ccc3n2CCOCCO)n1 (stereo not given)	48	·	–	–	·
O=[N+]([O-])c1cc(Cl)c(O)c2ncccc12	86!	–	–	–	–
COc1ccc(Nc2ccc(C(F)(F)F)cc2[N+](=O)[O-])cn1	46	–	–	–	–
COc1ccc(C(=O)c2c(C)oc3ccc(O)cc23)c(OC)c1	–	–	–	–	58
CCc1nn(CCCC(=O)N2CCN(c3ccc(OC)cc3)CC2)c(=O)c2cc3occc3n12	–	–	–	–	57
COc1ccc(NC(=S)c2ccc3ccccc3n2)cc1	44	–	·	·	–
COc1ccc(CCNC(=O)N2CCCSCC2CN2CCOCC2)cc1 (stereo not given)	–	·	·	·	·
CN(C)CCCN(C(=O)c1ccc(S(=O)(=O)N2CCc3ccccc32)cc1)c1nc2c(Cl)cccc2s1	46.4	–	–	–	–
COc1ccc(NC(=S)c2ccncc2)cc1	82!	–	–	–	–
O=[N+]([O-])c1ccc(Sc2cccc3cccnc23)c([N+](=O)[O-])c1	87	–	–	–	–
COc1ccc(C)c2sc(N(CCCN(C)C)C(=O)c3ccc(S(=O)(=O)N4CCc5ccccc5C4)cc3)nc12	47.0!	·	–	–	·
N#Cc1nc(Cc2ccccc2)oc1N1CCC(Cc2ccccc2)CC1	50	–	–	–	–
COc1cc2c(cc1OC)C(c1cccc(F)c1)CC(=O)N2 (stereo not given)	–	–	·	–	51
Cc1noc(C)c1S(=O)(=O)NCC(O)c1csc2ccccc12 (stereo not given)	–	·	·	·	·
Cc1ccc(C(=O)Nc2c(C)nc3scc(C)n3c2=O)cc1C	–	·	·	·	·
Cc1cc(N(C)C)ccc1N=Nc1ccc(N)cc1	93	·	–	–	·
O=c1ccnc(Sc2ncccc2[N+](=O)[O-])[nH]1	–	–	·	–	–
Cc1ccc2[nH]c3c(c2c1)CN(C(=O)CN1CCN(c2cccc(C)c2C)CC1)CC3	–	–	·	–	–
O=C(CCS(=O)(=O)c1cccs1)Nc1ccc(C(=O)NCc2ccccc2)cc1	–	–	–	–	53
SMILES	SSB-PriA inh	3CLpro inhibitor	Mtb hypoxia rep	CCHFV vOTU inh	VHR inh abs
Cc1ccc(-c2nc3cnccn3c2Nc2ccc3c(c2)OCO3)cc1	38	–	–	–	–
CC(=NNC(=O)c1cccnc1)c1ccccc1	–	·	–	·	·
CN(C)c1ccc(CN(CC2CCCO2)C(=O)c2cc3ccccc3o2)cc1 (stereo not given)	–	·	–	–	·
COc1ccc(-n2cc(-c3ccc(Br)cc3)[nH]c2=S)cc1	–	–	–	–	–
CN(C)CC1CSCCCN1C(=O)NC(C)(C)C (stereo not given)	–	·	·	·	·
COc1ccc(NC(=O)c2ccc(=O)n(CC(=O)NCc3ccccc3Cl)n2)cc1	–	·	·	·	·
CCOCC(=O)Nc1nc2c(C(F)(F)F)cccc2s1	–	·	·	·	·
O=C(NC1CCCCC1)C(c1ccnc2ccccc12)N1CCc2ccccc2C1 (stereo not given)	·	·	·	76	·
Cc1ccc(S(=O)(=O)Nc2cccc(C(=O)N3CCOCC3)c2)cc1	–	–	–	–	–
O=C(c1cncc(Br)c1)N1CC(n2cc(-c3ccccc3)nn2)C1	–	·	·	·	·
CCC1CCCCN1CCCNC(=O)c1ccc2nc(N3CCC(C)CC3)sc2c1 (stereo not given)	–	–	–	–	51
Cc1sc2nc(C)n(N=Cc3ccc(O)cc3O)c(=O)c2c1C	–	·	·	·	·
O=C1/C(=C/C=C/c2ccco2)SC(=S)N1c1ccc(O)cc1	–	–	–	–	–
Cc1cccc(N2CCN(C(=O)c3cc(COc4ccc(F)c(F)c4)on3)CC2)n1	–	–	–	–	51
CCn1c(=O)n(CC)c2cc(N3CCCC3)c(NC(=O)c3ccc(F)cc3)cc21	–	–	·	–	–
C[C@H](O)CNC(=O)C(=O)Nc1ccc(C(F)(F)F)cc1	–	·	·	·	·
O=C(C[C@H](NCc1cccnc1)C(=O)O)Nc1ccccc1Cl	–	·	·	·	·
